# Assay results taken from PMC7862700, “An all-to-all approach to the identification of sequence-specific readers for epigenetic DNA modifications on cytosine”.
# How the values were obtained:
# Experiment in all cases: DAPPL (digital affinity profiling via proximity ligation, sequencing); 10 mM Tris-HCl pH 7.5, 50 mM NaCl, 1 mM DTT, 4% glycerol, room temperature, 30 min; GST-TFs on glutathione beads, 16-mer random dsDNA library, 0.1% formaldehyde crosslink after washing; high values mean tight binding
# [1] = target: T1, FEV (Homo sapiens, UniProt Q99581 1-238); settings: protein: recombinant; tags: N-terminal GST; dsDNA, one strand shown
# T1 sequence: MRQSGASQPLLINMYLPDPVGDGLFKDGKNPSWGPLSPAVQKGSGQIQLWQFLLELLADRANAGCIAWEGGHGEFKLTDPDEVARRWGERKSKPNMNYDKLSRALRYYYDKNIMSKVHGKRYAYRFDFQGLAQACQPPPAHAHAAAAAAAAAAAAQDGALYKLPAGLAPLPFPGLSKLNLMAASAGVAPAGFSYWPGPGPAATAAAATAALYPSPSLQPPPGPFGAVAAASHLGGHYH
# Method in brief: (§1)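 GST fusions of human transcription factors were expressed in yeast and captured with glutathione beads. Once given DNA barcodes and pooled alongside a tag-only sample, they were incubated for 30 min at room temperature with 200 nmole of a random double-stranded 16-mer DNA library in Tris/NaCl/DTT/glycerol buffer, then washed, crosslinked (0.1% formaldehyde), proximity-ligated, PCR-amplified and sequenced on an Illumina NextSeq500. The binding signal of each hexamer is its read frequency for a factor divided by its frequency for the tag-only sample.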
# [2] = target: ETV5 (Homo sapiens, UniProt P41161 1-510); settings: protein: recombinant; tags: N-terminal GST; dsDNA, one strand shown
# Method in brief: as §1
# [3] = target: HSF1 (Homo sapiens, UniProt Q00613 1-529); settings: protein: recombinant; tags: N-terminal GST; chain copies: 3; dsDNA, one strand shown
# Method in brief: as §1
# [4] = target: T2, SPIC (Homo sapiens, UniProt Q8N5J4 1-248); settings: protein: recombinant; tags: N-terminal GST; dsDNA, one strand shown
# T2 sequence: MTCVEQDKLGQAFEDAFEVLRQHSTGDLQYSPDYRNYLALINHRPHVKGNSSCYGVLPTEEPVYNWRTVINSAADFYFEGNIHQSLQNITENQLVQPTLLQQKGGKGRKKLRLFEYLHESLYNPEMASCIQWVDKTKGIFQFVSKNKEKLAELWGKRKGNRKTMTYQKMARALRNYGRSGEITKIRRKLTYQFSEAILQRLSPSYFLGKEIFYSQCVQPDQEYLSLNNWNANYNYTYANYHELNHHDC
# Method in brief: as §1
# [5] = target: ELF4 (Homo sapiens, UniProt Q99607 1-663); settings: protein: recombinant; tags: N-terminal GST; dsDNA, one strand shown
# Method in brief: as §1
# [6] = target: T3, ELK4 (Homo sapiens, UniProt P28324-2 1-405); settings: protein: recombinant; tags: N-terminal GST; dsDNA, one strand shown
# T3 sequence: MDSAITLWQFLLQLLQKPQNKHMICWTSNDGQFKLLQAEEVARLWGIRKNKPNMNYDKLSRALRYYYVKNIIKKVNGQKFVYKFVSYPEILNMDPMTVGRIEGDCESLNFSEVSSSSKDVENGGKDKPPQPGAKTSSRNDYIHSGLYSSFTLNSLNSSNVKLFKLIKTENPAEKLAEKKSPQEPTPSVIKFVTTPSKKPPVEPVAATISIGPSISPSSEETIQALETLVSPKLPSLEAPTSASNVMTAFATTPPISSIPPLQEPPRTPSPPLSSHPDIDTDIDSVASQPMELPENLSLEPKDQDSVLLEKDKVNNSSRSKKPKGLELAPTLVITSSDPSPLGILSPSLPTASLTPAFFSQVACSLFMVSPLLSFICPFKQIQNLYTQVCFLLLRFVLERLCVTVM
# Method in brief: as §1
# [7] = target: T4, ETV2 (Homo sapiens, UniProt O00321 1-342); settings: protein: recombinant; tags: N-terminal GST; dsDNA, one strand shown
# T4 sequence: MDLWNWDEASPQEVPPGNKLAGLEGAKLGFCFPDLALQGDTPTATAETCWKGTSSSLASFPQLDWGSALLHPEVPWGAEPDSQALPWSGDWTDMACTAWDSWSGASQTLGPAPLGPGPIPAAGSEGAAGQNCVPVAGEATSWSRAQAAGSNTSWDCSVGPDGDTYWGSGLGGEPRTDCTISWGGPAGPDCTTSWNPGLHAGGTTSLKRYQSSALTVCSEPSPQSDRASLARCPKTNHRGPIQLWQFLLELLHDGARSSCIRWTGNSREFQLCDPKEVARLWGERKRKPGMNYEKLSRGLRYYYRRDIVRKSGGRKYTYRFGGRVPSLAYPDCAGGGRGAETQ
# Method in brief: as §1
# [8] = target: T5, ELF3 (Homo sapiens, UniProt P78545 1-371); settings: protein: recombinant; tags: N-terminal GST; dsDNA, one strand shown
# T5 sequence: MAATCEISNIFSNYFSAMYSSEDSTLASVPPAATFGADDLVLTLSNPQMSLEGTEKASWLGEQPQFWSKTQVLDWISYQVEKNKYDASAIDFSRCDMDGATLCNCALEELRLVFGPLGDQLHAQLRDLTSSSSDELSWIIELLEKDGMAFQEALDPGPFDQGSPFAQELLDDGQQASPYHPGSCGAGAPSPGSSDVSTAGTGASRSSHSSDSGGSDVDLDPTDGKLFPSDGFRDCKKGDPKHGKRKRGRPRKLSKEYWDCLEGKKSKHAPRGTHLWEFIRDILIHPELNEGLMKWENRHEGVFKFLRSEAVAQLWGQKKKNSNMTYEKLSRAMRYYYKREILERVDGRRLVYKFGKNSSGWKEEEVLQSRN
# Method in brief: as §1
# [9] = target: CRX (Homo sapiens, UniProt O43186 1-299); settings: protein: recombinant; tags: N-terminal GST; dsDNA, one strand shown
# Method in brief: as §1
# [10] = target: ETV1 (Homo sapiens, UniProt P50549 1-477); settings: protein: recombinant; tags: N-terminal GST; dsDNA, one strand shown
# Method in brief: as §1
# Sequence of ETV5 (P41161 whole entry): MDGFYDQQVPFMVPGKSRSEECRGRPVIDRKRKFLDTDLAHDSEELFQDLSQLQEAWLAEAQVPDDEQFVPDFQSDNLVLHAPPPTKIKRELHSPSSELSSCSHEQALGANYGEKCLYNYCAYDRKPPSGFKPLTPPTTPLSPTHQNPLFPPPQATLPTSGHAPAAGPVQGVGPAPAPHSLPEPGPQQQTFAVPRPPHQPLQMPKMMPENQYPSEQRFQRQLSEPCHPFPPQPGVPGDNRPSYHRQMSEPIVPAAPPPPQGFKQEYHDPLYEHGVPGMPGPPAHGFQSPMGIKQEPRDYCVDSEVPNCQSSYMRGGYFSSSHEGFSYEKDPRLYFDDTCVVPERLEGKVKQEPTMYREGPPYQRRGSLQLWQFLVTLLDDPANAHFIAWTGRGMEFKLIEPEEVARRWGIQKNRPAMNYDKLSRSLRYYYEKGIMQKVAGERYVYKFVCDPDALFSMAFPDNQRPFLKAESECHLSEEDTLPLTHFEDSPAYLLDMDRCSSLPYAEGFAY
# Sequence of CRX (O43186 whole entry): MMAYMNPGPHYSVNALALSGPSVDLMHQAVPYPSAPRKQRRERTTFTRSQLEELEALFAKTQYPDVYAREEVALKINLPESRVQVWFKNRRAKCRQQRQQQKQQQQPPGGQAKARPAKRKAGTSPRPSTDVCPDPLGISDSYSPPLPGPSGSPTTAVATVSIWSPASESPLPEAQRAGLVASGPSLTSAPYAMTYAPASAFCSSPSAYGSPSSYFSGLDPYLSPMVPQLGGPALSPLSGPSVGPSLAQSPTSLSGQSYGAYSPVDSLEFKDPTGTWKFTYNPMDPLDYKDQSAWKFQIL
# Sequence of ELF4 (Q99607 whole entry): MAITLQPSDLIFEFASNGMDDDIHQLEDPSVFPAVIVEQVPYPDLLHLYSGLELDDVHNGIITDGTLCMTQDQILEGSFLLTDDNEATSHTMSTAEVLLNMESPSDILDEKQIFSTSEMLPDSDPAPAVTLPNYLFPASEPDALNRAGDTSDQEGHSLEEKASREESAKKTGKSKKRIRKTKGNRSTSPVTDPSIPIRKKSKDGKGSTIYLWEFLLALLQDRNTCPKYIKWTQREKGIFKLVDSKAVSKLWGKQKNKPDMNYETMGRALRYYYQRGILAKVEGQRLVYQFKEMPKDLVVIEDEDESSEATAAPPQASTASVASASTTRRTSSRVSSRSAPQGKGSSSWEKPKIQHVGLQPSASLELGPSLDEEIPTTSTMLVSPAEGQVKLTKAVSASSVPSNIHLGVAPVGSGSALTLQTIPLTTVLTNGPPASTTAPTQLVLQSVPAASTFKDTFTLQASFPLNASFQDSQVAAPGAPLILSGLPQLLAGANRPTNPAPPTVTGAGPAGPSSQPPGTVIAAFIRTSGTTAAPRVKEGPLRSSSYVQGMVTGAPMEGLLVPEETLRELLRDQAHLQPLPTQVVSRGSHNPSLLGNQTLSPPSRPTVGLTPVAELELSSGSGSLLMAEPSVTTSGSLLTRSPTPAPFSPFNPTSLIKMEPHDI
# Sequence of ETV1 (P50549 whole entry): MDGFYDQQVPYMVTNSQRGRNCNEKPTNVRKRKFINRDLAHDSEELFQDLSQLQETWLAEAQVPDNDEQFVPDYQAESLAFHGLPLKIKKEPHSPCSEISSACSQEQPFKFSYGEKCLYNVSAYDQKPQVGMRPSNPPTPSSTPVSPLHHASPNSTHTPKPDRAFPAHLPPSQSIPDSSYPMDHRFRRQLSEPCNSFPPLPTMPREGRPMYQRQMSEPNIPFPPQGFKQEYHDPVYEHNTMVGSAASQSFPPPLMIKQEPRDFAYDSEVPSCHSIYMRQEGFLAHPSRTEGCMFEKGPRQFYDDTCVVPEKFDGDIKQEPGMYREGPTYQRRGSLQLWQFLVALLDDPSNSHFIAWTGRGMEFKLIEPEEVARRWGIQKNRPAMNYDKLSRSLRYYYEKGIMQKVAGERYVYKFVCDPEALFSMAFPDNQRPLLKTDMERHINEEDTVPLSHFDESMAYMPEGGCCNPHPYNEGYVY
# Sequence of HSF1 (Q00613 whole entry): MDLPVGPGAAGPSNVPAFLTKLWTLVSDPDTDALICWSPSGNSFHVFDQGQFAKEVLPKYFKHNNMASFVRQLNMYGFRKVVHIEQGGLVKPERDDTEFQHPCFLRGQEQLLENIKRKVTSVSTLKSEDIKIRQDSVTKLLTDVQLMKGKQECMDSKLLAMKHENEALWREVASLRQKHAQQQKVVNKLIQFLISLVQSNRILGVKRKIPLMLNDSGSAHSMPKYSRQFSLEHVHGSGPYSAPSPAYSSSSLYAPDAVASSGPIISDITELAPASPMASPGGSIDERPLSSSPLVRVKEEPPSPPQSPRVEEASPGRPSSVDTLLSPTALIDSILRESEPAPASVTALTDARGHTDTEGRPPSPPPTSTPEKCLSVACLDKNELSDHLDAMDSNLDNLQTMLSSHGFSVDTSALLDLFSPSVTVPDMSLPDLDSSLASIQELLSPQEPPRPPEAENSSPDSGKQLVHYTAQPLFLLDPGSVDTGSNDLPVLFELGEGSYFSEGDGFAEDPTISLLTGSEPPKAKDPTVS
sequence,measurement,setting,value
TAATCC,binding signal,[1],"1.24 fold enrichment (6-mer frequency, TF over GST control)"
same,binding signal,[2],"1.3 fold enrichment (6-mer frequency, TF over GST control)"
same,binding signal,[3],"4.27 fold enrichment (6-mer frequency, TF over GST control)"
same,binding signal,[4],"1.14 fold enrichment (6-mer frequency, TF over GST control)"
same,binding signal,[5],"1.23 fold enrichment (6-mer frequency, TF over GST control)"
same,binding signal,[6],"1.23 fold enrichment (6-mer frequency, TF over GST control)"
same,binding signal,[7],"1.2 fold enrichment (6-mer frequency, TF over GST control)"
same,binding signal,[8],"1.22 fold enrichment (6-mer frequency, TF over GST control)"
same,binding signal,[9],"7.84 fold enrichment (6-mer frequency, TF over GST control)"
same,binding signal,[10],"1.26 fold enrichment (6-mer frequency, TF over GST control)"
